Shown is part of a subset that was picked to be rich in hits.
14-3-3g Raf – modulators of 14-3-3 gamma protein binding, primary screen, biochemical, fluorescence polarization; FP, 14-3-3gamma / TMR-pS259-Raf peptide binding; actives 0.19% (n = 160,000); 14-3-3 protein gamma (Homo sapiens), P61981; inhibition, % at 40 µM; in the data active = inhibition above about 30%
Target sequence (P61981 whole entry, looked up): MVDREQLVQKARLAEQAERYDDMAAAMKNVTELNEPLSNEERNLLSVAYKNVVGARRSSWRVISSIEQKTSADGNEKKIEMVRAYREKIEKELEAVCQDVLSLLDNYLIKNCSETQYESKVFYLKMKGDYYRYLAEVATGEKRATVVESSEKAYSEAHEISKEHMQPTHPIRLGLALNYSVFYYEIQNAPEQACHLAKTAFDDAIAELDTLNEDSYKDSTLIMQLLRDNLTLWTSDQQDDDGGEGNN
Of the large screens only hits and unclear results are named; the others gave an inactive call; ! = not active in a repeat.

CCc1ccc(O)c(N=Cc2cccc(C)c2O)c1	none
O=C(O)c1ccc2c(c1NCCO)C(=O)c1ccccc1C2=O	14-3-3g Raf 31
CCCN1CCN(C(=O)c2cnc(Nc3ccc(OC)cc3)c3ccccc23)CC1	none
O=C(O)c1cccnc1SC1CC(=O)N(c2ccc([N+](=O)[O-])cc2)C1=O (centres undefined)	none
CC1CCCC(C)N1C(=O)c1ccc2c(c1NCCO)C(=O)c1ccccc1C2=O (centres undefined)	none
CC(=O)N1c2ccc(S(=O)(=O)CCC(=O)Nc3ccc(C)c(C)c3)cc2CC1C (centres undefined)	none
CSCCC(NC(=O)c1cncc(O)c1)C(=O)O (centres undefined)	none
O=C(O)Cn1c(-c2ccccc2)nc2ccccc21	none
CCOC(=O)C1=C(C(C)=O)C(c2cccnc2)C(C#N)=C(N)O1 (centres undefined)	14-3-3g Raf 32
NC(=O)c1cc(N)ccc1N1CCCC1	14-3-3g Raf 30.6
CNc1c(C(=O)O)ccc2c1C(=O)c1ccccc1C2=O	none
CCOC(=O)c1ccc(NC(=O)CN2CCN(c3ccccc3)CC2)cc1	none
O=C(c1cccs1)N1CC(=O)N(CCc2ccccc2)C(=O)C1	none
Cn1nnc2cc(C(=O)Nc3cccnc3)ccc21	none
CCOc1ccc(N(CC)C(=O)c2cc3cc4ccc(OC)cc4nc3o2)cc1	none
C=CCc1cccc(/C=N/c2ncn[nH]2)c1O	none
COc1ccccc1CNC(=O)Cn1cnc2sc(C)c(S(=O)(=O)N3CC(C)CC(C)C3)c2c1=O (centres undefined)	none
CSc1nsc(SC)c1C(=O)N1CCN(S(=O)(=O)c2ccc(C)cc2)C1c1ccccc1 (centres undefined)	none
CCOC(=O)c1sc2nc(SCC(=O)c3ccc(Br)cc3)n(CC3CCCO3)c(=O)c2c1C (centres undefined)	none
O=C(O)c1ccc2c3c(ncnc13)-c1ccccc1C2=O	14-3-3g Raf 40
COc1ccc(C=Nc2ccc3ncccc3c2)cc1	none
Cc1c(N)cccc1-c1nc2ccccc2s1	none
CCOC(=O)c1c(C)oc2ccc(N(C(C)=O)S(=O)(=O)c3ccc(F)cc3)cc12	none
COc1ccc(-c2cc(C(F)(F)F)n3nc(C(=O)N4CCN(Cc5ccccc5)CC4)cc3n2)cc1	none
COc1ccccc1C1/C(=C(\O)c2ccc(Cl)cc2)C(=O)C(=O)N1CCCn1ccnc1 (centres undefined)	none
Cc1cccc(N=Cc2c(O)c(C(=O)Nc3ccccc3C)cc3ccccc23)c1	none
O=C(Nc1ccccc1Cl)c1cc(S(=O)(=O)N2CCCc3ccccc32)ccc1F	none
Cc1cccc(N(CC(=O)Nc2c(C)cccc2C)S(=O)(=O)c2ccccc2)c1C	none
O=c1oc(C=Cc2ccccc2)nc2scc(-c3cccs3)c12	none
COc1ccc(C(=O)O)cc1S(=O)(=O)Nc1ccccc1	none
CCCn1cnc2sc(C(=O)Oc3ccc(OCC)cc3)c(C)c2c1=O	none
O=C(NC1CCCC1)c1ccc(CSCc2ccc(Cl)cc2)o1	none
Cc1c(Cl)c(C)c([N+](=O)[O-])c(O)c1C=Nc1cccc(C(=O)O)c1	none
COc1ccc(Nc2ccc3c4c(ncnc24)-c2ccccc2C3=O)cc1	none
COc1cc(C=Nc2ccc(O)cc2)ccc1OC(=O)CC1SC(=O)NC1=O (centres undefined)	14-3-3g Raf 103
O=C(O)C1Cc2c([nH]c3ccccc23)C(c2ccccc2[N+](=O)[O-])N1 (centres undefined)	14-3-3g Raf 52.7
Cc1cc(N)c2ccccc2n1	none
COc1ccc(-c2nc(CSCC(=O)NCC3CCCO3)c(C)o2)cc1OC (centres undefined)	none
Cc1ccc(-c2csc3ncn(Cc4ccc(C(C)(C)C)cc4)c(=O)c23)cc1	none
O=c1c2cnn(-c3ccccc3)c2nc(-c2cccs2)n1-c1ccccc1	none
O=C1CN(CCc2ccccc2)CC(=O)N1CCc1ccccc1	14-3-3g Raf 166.5
Cc1cc(-c2ccccc2C(=O)O)on1	none
O=C(O)C1CCCN1S(=O)(=O)c1ccc(F)cc1 (centres undefined)	none
CCC(Sc1nccn1C)C(=O)Nc1ccc(S(N)(=O)=O)cc1 (centres undefined)	none
COC(=O)c1ccc2c(c1)NC(=O)CS2	none
O=C(NCc1ccccn1)c1cc(S(=O)(=O)N2CCOCC2)ccc1F	14-3-3g Raf 114
N[C@@H](Cc1ccc(O)c(O)c1)C(=O)O	none
N#Cc1cc2c(nc1SCC(N)=O)CCC2	none
COc1ccccc1NC(=O)c1cc2ccccc2c(C=Nc2ccc(OC(F)F)cc2)c1O	14-3-3g Raf 112
OCCN1CCOCCN(CCO)CCN(CCO)CC1	14-3-3g Raf 147!
Cc1ccccc1CNC(=O)c1ccc(N(C)S(=O)(=O)c2ccccc2)cc1	none
CCCOc1c(Br)cc(C2C3=C(CCCC3=O)N(CC)C3=C2C(=O)CCC3)cc1OCC	none
O=C1Nc2cc(C(=O)N3CCOCC3)ccc2SC1N1CCCC1 (centres undefined)	none
CCOC(=O)N1CCC(NC(=O)CSCc2nc(-c3ccc(OC)c(OC)c3)oc2C)CC1	14-3-3g Raf 61
CCc1cccc(N=Cc2c(O)c(C(=O)Nc3ccccc3)cc3ccccc23)c1	none
Cc1cc(C)cc(NS(=O)(=O)c2ccc3[nH]cc(C(=O)NCc4cccnc4)c(=O)c3c2)c1	none
Cc1ccc(C(=O)NCCNC(=O)c2ccncc2)cc1	none
Oc1ccc(Cl)cc1C=Nc1ccc2nc(-c3ccccc3)[nH]c2c1	14-3-3g Raf 30
Cc1ccc2cc3cc(C(=O)N4CCN(c5cccc(C)c5C)CC4)oc3nc2c1	14-3-3g Raf 57.1
NC(=O)c1ccc(N2CCCCC2)c(N2C(=O)CCC2=O)c1	none
CCc1ccc(N(C)S(=O)(=O)c2ccc3[nH]cc(C(=O)NC(C)CC)c(=O)c3c2)cc1 (centres undefined)	none
Oc1ccc2ccccc2c1C=Nc1cccc2ccccc12	none
CC(C)c1ccc(C2C3=C(CCCC3=O)Nc3nc(SCc4ccc([N+](=O)[O-])cc4)[nH]c(=O)c32)cc1 (centres undefined)	none
CCS(=O)(=O)Nc1ccc(C2=NN(S(=O)(=O)CC)C(c3ccccc3F)C2)cc1 (centres undefined)	none
O=C1CN(S(=O)(=O)c2ccc(F)cc2)CC(=O)N1CCc1ccccc1	none
CN(Cc1ccccc1)S(=O)(=O)c1ccc2[nH]cc(C(=O)O)c(=O)c2c1	none
COc1cccc(-n2c(=O)c3c(C)c(C)sc3n(Cc3ccc([N+](=O)[O-])cc3)c2=O)c1	none
O=C(Nc1cccc(Cl)c1)c1ccc(F)c(S(=O)(=O)N2CCCc3ccccc32)c1	none
CC(C)(C)c1cc2c(c(C(C)(C)C)c1)OC(c1cc([N+](=O)[O-])ccc1O)N2 (centres undefined)	none
CCNC(=O)C1Cc2ccccc2CN1S(=O)(=O)c1cccs1 (centres undefined)	none
CC(=O)OCC#CCSc1nnc(-c2ccc(C)cc2)o1	none
COc1ccc(C=C2SC(=O)N(CCCC(=O)Nc3ccccc3)C2=S)cc1	none
